# Measurements: ChEMBL document CHEMBL3988442, “University of Dundee, Small-Polar-MMV Screening Library” (2021)
# About 13,000 (27%) of roughly 48,000 compounds showed an effect of 50% or more. The list shows a part of the results.
# Tested on: Wolbachia pipientis
# Test: Anti-Wolbachia Cell-Based Screen
# Assay type: functional
# Set-up: scale not given: in the data most compounds retested in dose-response had high values
# Settings: 5 µM
row,SMILES,Percent Effect
1,COc1ccc(Cl)cc1CS(=O)(=O)Cc1cc(C)on1,6.419%
2,O=C(CCCc1nnc(-c2ccccc2)o1)N1CCN(CCO)CC1,-6.561%
3,O=C(O)c1ccnc(SCC(F)(F)F)c1,103%
4,O=C(CCNCC(F)(F)F)N1CCC(Nc2cccnn2)CC1,-5.357%
5,Cc1cnn(CCC(=O)NC2CCc3nc(C)cn3C2)c1 (centres undefined),105.9%
6,COc1ccc2nc(CNC(=O)c3cc(C(C)C)on3)[nH]c2c1,-7.42%
7,CN1CC[C@]2(CN(C(=O)c3ccc[nH]3)C[C@H]2c2ccccc2)C1=O,-8.445%
8,CCC(C)NS(=O)(=O)c1ccc(/C=C\c2onc(C)c2NC(C)=O)cc1 (centres undefined),102.8%
9,Cc1cnn(-c2ccc(C(=O)N3CCN(C)CC3C)cc2)c1 (centres undefined),-5.131%
10,COc1ccccc1N1CCC(CNS(=O)(=O)c2cccs2)C1 (centres undefined),-9.312%
11,CCn1ncc(CN2CCC(O)(Cn3ccc4ncccc43)CC2)c1C,101.2%
12,Cc1cccc(NC(=O)c2[nH]nc(C(C)C)c2Br)n1,122.8%
13,CCn1ccnc1CN1CCCC1c1c(C)nn(C)c1OC (centres undefined),-25.16%
14,Nc1nc2c(c(N3CCC(CN4CCCC4=O)CC3)n1)CCNCC2,-8.42%
15,COCC(=O)NCC(Cc1cccc(F)c1)n1cccc1 (centres undefined),5.07%
16,COc1ccc(-c2cccc(CC3(C(=O)O)CCOCC3)c2)cc1,106.8%
17,CCN(Cc1ccncc1)Cc1c[nH]nc1-c1ccc(F)cc1,-6.114%
18,CC(C)c1nc(C2CCCN2C(=O)CCn2cncn2)no1 (centres undefined),104.8%
19,COCCN1CCO[C@@H]2CN(Cc3ccc(C)s3)C[C@@H]2C1.O=C(O)C(F)(F)F.O=C(O)C(F)(F)F,-5.835%
20,FC(F)Oc1ccc(CNCc2cc(Br)c3c(c2)OCO3)cc1,-6.924%
21,Cn1c(Cn2cccn2)nnc1C1CCN(Cc2cccnc2N)CC1,-0.4084%
22,COc1cccc(OCC(=O)N(C)c2cccnc2)c1,104.9%
23,Cc1ccc([C@@H]2CN(C(=O)c3ccsc3)C[C@H]2NC(=O)C2CC2)cc1,-0.5207%
24,CSCCC(=O)N1CCN(CC(O)C(C)(C)C)CC1 (centres undefined),-10.5%
25,CC1=N[C@@]2(CC[C@@H]3CN(CC(C)C)C[C@@H]32)C(=O)N1C.O=C(O)C(F)(F)F,8.258%

row,SMILES,Percent Effect
1,Cc1cccc(S(=O)(=O)N2CCCc3c(c(=O)n(C)n3C)C2)c1,-4.559%
2,CN(C)CC(=O)N1CCC2(CC1)CN(c1ncccn1)CCO2.O=C(O)C(F)(F)F,-4.698%
3,CN(C)C(=O)Cc1nc(CN2CCn3c(nnc3C3CC3)C2)cs1,2.901%
4,Cc1cc(NC(=O)CN(C)C2CCCN(c3cccnn3)C2)on1 (centres undefined),99.52%
5,NS(=O)(=O)N1CCC(C(=O)Nc2cccc(OC(F)F)c2)CC1,23.74%
6,Cc1cc(CN(Cc2cccs2)CC2CCCO2)no1 (centres undefined),-7.251%
7,Cc1cnn(CC(=O)N2CCC3(CCC(=O)N(C4CCCC4)C3)CC2)c1,-24.67%
8,N#Cc1ccc(C(=O)N2CCC3(CC2)C(=O)Nc2ccccc23)cn1,-3.857%
9,O=C(CN1CCCC(c2ccn[nH]2)C1)Nc1nc2c(s1)CCCC2 (centres undefined),3.48%
10,CCOc1ccnc(NCc2nc(C)cc(=O)[nH]2)n1,1.629%
11,CC(=O)NC(=O)C1(CCCc2ccncc2)CCN1 (centres undefined),96.13%
12,OC1(CNc2ccc(Br)cn2)CCC1,-10.9%
13,Cc1ccc(CC(=O)N2CCCC(c3nc(C)cs3)C2)cn1 (centres undefined),-6.398%
14,Cc1cc(C)c2cc(CNC3CCCCC3)c3nn(C)c(=O)n3c2c1,108.3%
15,O=C(CN1CCSCC1c1ccccc1)N1CCCC1 (centres undefined),-1.528%
16,Cc1ccc(-c2cn3c(n2)CO[C@@H](CNCc2cnn(C)c2)C3)cc1,12.36%
17,c1cncc(-c2nnc([C@H]3CCN(CC4CCCCC4)C3)o2)c1,11.75%
18,CCSCCC(C)N(C)C(=O)c1ccc2nncn2c1 (centres undefined),5.422%
19,COCCN1CCC2(CCCN(C(=O)c3cnoc3C)C2)C1=O (centres undefined),5.935%
20,CCCc1nc(CNc2cc(CS(C)(=O)=O)ccc2Cl)no1,-7.067%
21,O=C(CCN1CCOCC1)N1CCC(Cc2ccc(CO)cc2)C1 (centres undefined),-13.67%
22,COCCN1CCC2(CC1)CC(c1cccnc1)CO2.O=C(O)C(F)(F)F (centres undefined),117.3%
23,Cc1cc(C(=O)NC2CCN(C(=O)Nc3cccnc3)CC2)c(C)o1,20.93%
24,O=C(CCc1cn[nH]c1)N1C[C@H](CO)C[C@H](CN2CCOCC2)C1,-1.636%
25,CCC(=O)N1CSCC1C(=O)N(C)CCc1ccccc1 (centres undefined),-0.07211%

row,SMILES,Percent Effect
1,CC(C(=O)NC(C)(C)C)S(=O)(=O)Cc1noc(C(C)(C)C)n1 (centres undefined),3.309%
2,COC(=O)N1CCCC(NC(=O)NCc2csc(C)n2)C1 (centres undefined),-0.338%
3,CCC[C@H]1CN(CCS(C)(=O)=O)C[C@@H]1NC(=O)c1cccnn1,3.679%
4,COCCN1CC[C@@H]2O[C@H](COCc3csc(C)n3)CC[C@@H]21.O=C(O)C(F)(F)F,5.526%
5,Cn1cncc1-c1nnc([C@H]2CCN(Cc3ncc[nH]3)C2)o1,-1.708%
6,CC(=O)N1CCCC(C(=O)N2CCC(=Cc3cccc(F)c3)CC2)C1 (centres undefined),11.44%
7,CCc1cc(=O)[nH]c2nnc(SCC(=O)OC)n12,-19.07%
8,COc1ccccc1S(=O)(=O)N1CCC(Oc2cccnn2)CC1,-12.85%
9,Cc1nc(C)n(CC2CCCCN2CCCS(=O)(=O)N(C)C)n1 (centres undefined),-10.86%
10,CCC(NC(=O)C(C)(C)C)c1ccccc1C (centres undefined),109.5%
11,Cc1nc2ccc(C(=O)N3CCn4c(nnc4C4CC4)C3)cc2nc1C,122.4%
12,CC(C)n1cc(CN2CCCN(C(=O)C3(C)CCOCC3)CC2)cn1,-0.3166%
13,Cc1cc(CN(CC(N)=O)CC(C)C)no1,-21.97%
14,O=C1N(CCCc2ccccc2)CCCC1(O)CNCC1CCCCC1 (centres undefined),25.76%
15,Cc1c(C2NC3(CCCC3)C(=O)N2CC2CC2)cc(C#N)n1C (centres undefined),-11.2%
16,CCCN1CCC(N2CCC(Cn3cc(CC(C)O)nn3)CC2)CC1 (centres undefined),-21.76%
17,CC(C)(C)c1nnc(CSc2ccccn2)o1,4.822%
18,CCS(=O)(=O)CC(C)N(C)C(=O)NCCc1cccc(F)c1F (centres undefined),-8.987%
19,Cn1c(Cn2ccnc2)nnc1C1CCN(C(=O)c2ccccn2)CC1,107.7%
20,CCc1cnc(N2CCC(=O)N(CC3CC3)C(C(C)C)C2)nc1 (centres undefined),-22.71%
21,COCC1CC2(CCN(Cc3nccn3C)CC2)CN1c1ncccn1.O=C(O)C(F)(F)F (centres undefined),-8.738%
22,O=C(O)C(F)(F)F.O=C([C@H]1C[C@@H]2CCN(C3CCOCC3)C[C@H]2O1)N1CCCC1,103.9%
23,O=C(O)C1(n2ccc(-c3ccco3)n2)CCN(Cc2ccccn2)CC1,96.1%
24,CS(=O)(=O)N[C@@H]1CCN(Cc2ccncc2)[C@H]1Cc1cccnc1,-7.843%
25,N#CC1COCCN1C(=O)c1ccc2[nH]cnc2c1 (centres undefined),108.9%

row,SMILES,Percent Effect
1,CC(=O)N1CCCC(C(=O)Nc2ccccc2Cc2ccccc2)C1 (centres undefined),4.475%
2,COc1cc(OC)c(CNC(=O)NCC(=O)N(C)C)c(OC)c1,-14.89%
3,COCC(C)NC(=O)N(C)Cc1cc(C)on1 (centres undefined),-2.25%
4,Cn1nc(C#N)c2c1CN(C(=O)c1ccnnc1)CCC2,-0.2276%
5,COCC(=O)NS(=O)(=O)c1ccc(F)c(F)c1,-13.69%
6,O=C(O)C(F)(F)F.O=C(c1cscn1)N1CC[C@@H]2[C@@H]1CCN2C1CCOCC1,97.96%
7,COc1ncccc1CN1C[C@@H]2C[C@@H](C(=O)NCC3CC3)N(C)[C@@H]2C1,96.26%
8,CCCS(=O)(=O)N1CCC2(CC1)CN(CC1CCOC1)c1ccccc12.O=C(O)C(F)(F)F (centres undefined),105.4%
9,CCS(=O)(=O)Cc1nnnn1-c1ccccc1,1.834%
10,Cc1cc(C)n2ncc(CN3CCC(n4cc(CCO)nn4)CC3)c2n1,4.389%
11,O=C(c1ccco1)N1Cc2nccn2CC(Cn2ncccc2=O)C1 (centres undefined),108.6%
12,CC1=N[C@@]2(CC[C@@H]3CN(C(=O)NC(C)C)C[C@@H]32)C(=O)N1CC(C)C,1.346%
13,CS(=O)(=O)c1ccc(OCCNCc2c(F)cccc2F)cc1,-4.502%
14,COC(=O)c1ccc(N2CCN(C(=O)c3ccc(=O)n(C)c3)CC2)cc1,-4.416%
15,CCN(CCn1cccn1)Cc1nc(-c2ccoc2)oc1C,-32.03%
16,C=C(C)COc1ccccc1NC(=O)N1CCOCC(CO)C1 (centres undefined),-7.017%
17,COc1cc(N2CCC3(CCCN3Cc3ccn(C)n3)CC2)ncn1.O=C(O)C(F)(F)F,-11.95%
18,O=C1NC2(CCN(Cc3cccnc3)CC2)CC1c1ccncc1 (centres undefined),-17.77%
19,CO[C@@H]1CCN(Cc2ccoc2)[C@H]1Cc1ccccc1.O=C(O)C(F)(F)F,118.7%
20,Fc1cnc(N2CCCC3(CCN(c4ncccn4)C3)C2)nc1 (centres undefined),88.49%
21,CCc1nc(C)cc(NC(C)C(=O)Nc2cc(F)ccc2C)n1 (centres undefined),4.426%
22,CCOc1cccc2c1OCC(C(=O)NS(=O)(=O)c1ccc(Cl)cc1)=C2,-2.637%
23,COc1ccc2c(c1)c(-c1nc(C)ncc1CN)cn2C,104.6%
24,O=C(c1ccc[nH]1)N1CCN(Cc2ccncc2)c2ncccc2C1,105%
